# Hit rate of the full screen: of about 1,200 compounds, about 290 (24%) were called active. Inconclusive results (about 9%) are left out. The rule behind the calls is not given here. The list is a sample of the results. Potency and affinity values are given separately.
# Experiment: cytotoxicity in EBV lymphoblastoid cells, dose response, cytotoxicity control, cell-based, plate reader, cherry-picks, set 2 (AID 504882);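 note: 0% = neutral control wells and -100% = positive control wells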
# Settings: EBV lymphoblastoid cells (LCL) viability; series mostly up to 19.5 µM; activity change, negative = cytotoxicity: at the top concentration
row,SMILES,"activity change, negative = cytotoxicity"
1,Cc1ccc(S(=O)(=O)N2CCC[C@H]2C(=O)Nc2ccccc2C)cc1,2.08% (inactive)
2,Cc1ccc(C(=O)CSc2nnnn2C(C)C)c(C)c1,4.09% (inactive)
3,CN1CCc2cccc3c2C1Cc1ccc(O)c(O)c1-3 (stereo not given),12.1% (inactive)
4,O=C(Nc1cc(Cl)ccc1Cl)C1Cc2ccccc2O/C1=N\O (stereo not given),5.33% (inactive)
5,CC(NC(=O)CCOc1ccccc1)c1ccccc1 (stereo not given),8.45% (inactive)
6,COc1cc2c(CCNC(C)=O)c[nH]c2cc1Cl,12.4% (inactive)
7,COCC(=O)N(C)c1nnc(-c2ccccn2)s1,26% (inactive)
8,CC1(C)CC(NS(=O)(=O)c2ccc(F)cc2)CC(C)(C)N1,26.8% (inactive)
9,COc1ccc(C(=O)C(CN2CCOCC2)c2ccccc2)cc1F (stereo not given),-82.4% (inactive)
10,O=C(CC(c1ccc(F)cc1)c1ccco1)N1CCOCC1 (stereo not given),0.708% (inactive)
11,O=C(Cn1cc(CNC(=O)C2CCCCC2)nn1)Nc1cc(C(F)(F)F)ccc1Cl,9.71% (inactive)
12,C=CC[N+](C)(C)C/C(Cl)=C(\Cl)c1ccccc1,-1.08% (inactive)
13,O=C1CCc2cc(OCCCCc3nnnn3C3CCCCC3)ccc2N1,10.6% (inactive)
14,Cc1nnc(NC(=O)CSc2nnc(Cc3cccn3C)n2CCc2ccccc2)s1,45.3% (inactive)
15,Cc1nnc(SCc2cnc(-c3ccc(C(C)C)cc3)s2)n1C,4.92% (inactive)
16,COc1cc(/C=C2/SC(=S)N(Cc3ccccc3)C2=O)ccc1OCC(=O)O,8.06% (inactive)
17,COc1ccc(/C=N/N=C/c2ccc(OC)c(OC)c2)cc1OC,20.2% (inactive)
18,CCOc1ccc(S(=O)(=O)N2CCC(C(=O)NCCc3ccc(S(N)(=O)=O)cc3)CC2)cc1,10.4% (inactive)
19,NC(=O)c1ccccc1N/C=C/C(=O)c1cccs1,-4.97% (inactive)
20,O=C(N/C(=C/c1ccc(Br)cc1)C(=O)N1CCOCC1)c1ccc(Br)o1,17.4% (inactive)
21,O=C(Nc1ncc(Br)s1)C(Cc1ccccc1)n1cccc1 (stereo not given),-1.84% (inactive)
22,CN(C)CCC(c1ccccc1)c1ccccn1 (stereo not given),7.71% (inactive)
23,CCC(C)n1ncn(-c2ccc(N3CCN(c4ccc(OCC5COC(Cn6cncn6)(c6ccc(Cl)cc6Cl)O5)cc4)CC3)cc2)c1=O (stereo not given),8.73% (inactive)
24,CC(=C/c1ccccc1)/C=N/n1c(-c2ccncc2)n[nH]c1=S,5.21% (inactive)
25,Cn1cccc1/C=N/n1c(-c2ccc(Cl)cc2Cl)n[nH]c1=S,13.1% (inactive)
26,CCn1c(=O)c2c(cnn2C)c2ccccc21,-1.53% (inactive)
27,OC(CCCN1CCCCC1)(c1ccccc1)c1ccccc1,14.8% (inactive)
28,COc1ccc(N2C(=O)C(Cl)=C(NCc3ccccc3)C2=O)cc1,21.9% (inactive)

row,SMILES,"activity change, negative = cytotoxicity"
1,COC(=O)[C@@]1(C)[C@H]2C(=O)N(Cc3ccccc3)C(=O)[C@H]2[C@H]2CN=C(SCc3ccc(Cl)cc3)N21,14.4% (inactive)
2,CC(C)Nc1nnc(SCC(=O)c2c(N)n(Cc3ccccc3)c(=O)n(C)c2=O)s1,-5.09% (inactive)
3,CCN(C(=O)c1cc(OC)c(OC)c(OC)c1)C1CCCCC1,4.8% (inactive)
4,COC(=O)C1=NNC(C(=O)OC)C1c1ccccc1 (stereo not given),10.5% (inactive)
5,Cn1c(=O)c2c(ncn2CC(=O)Nc2cc(S(=O)(=O)N3CCCCC3)ccc2O)n(C)c1=O,22.4% (inactive)
6,COCCN1Cc2cccc(C(=O)N3CCN(c4cc(C)ccc4C)CC3)c2C1=O,-0.546% (inactive)
7,O=C(Nc1cc(C(F)(F)F)cc(C(F)(F)F)c1)Nc1cnn(-c2ccc([N+](=O)[O-])cc2)c1C(F)(F)F,-5.69% (inactive)
8,CCOCCCn1cnc2c3cc(F)ccc3n(C)c2c1=O,4.71% (inactive)
9,CCOC(=O)CCSc1nc(N2CCOCC2)c2c(c1C#N)CC(C)(C)OC2,20.7% (inactive)
10,COc1ccc(-c2cn3nc4c(nc3n2)CCCC4)cc1,-0.376% (inactive)
11,COc1cccc(C(=O)OCn2nnc3ccccc3c2=O)c1OC,17.8% (inactive)
12,Nc1nc(N)nc(-c2cc(Cl)ccc2Cl)n1,11.4% (inactive)
13,O=C(COc1ccc2ccccc2c1)NCCNC(=O)COc1ccc2ccccc2c1,13.9% (inactive)
14,O=c1c2cnn(-c3ccccc3)c2nc(-c2cccs2)n1-c1ccc(Br)cc1,-8.44% (inactive)
15,CC1CC(C)CN(S(=O)(=O)c2ccc(NC(=O)CCN3C(=O)C4CC=CCC4C3=O)cc2)C1 (stereo not given),10.9% (inactive)
16,COc1ccc(S(=O)(=O)NCC(c2cccnc2)N2CCN(c3ccc(F)cc3)CC2)cc1C (stereo not given),13.6% (inactive)
17,Cc1nc2ncccn2c1-c1csc(Nc2ccccc2)n1,-27.8% (inactive)
18,CC(=O)c1sc(NC(=O)C2COc3ccccc3O2)nc1C (stereo not given),10.2% (inactive)
19,O=C(COC(=O)c1cc2ccccc2cc1O)NCc1ccccc1,18% (inactive)
20,CCNc1nc(CN2CCOCC2)nc2sc3c(c12)CCC3,12% (inactive)
21,O=c1c(O)c(-c2ccc(O)c(O)c2)oc2cc(O)cc(O)c12,2.22% (inactive)
22,O=C(O)[C@@H]1[C@H]2C[C@H]3c4[nH]c5ccccc5c4CCN3C[C@@H]2CC[C@@H]1O,5.86% (inactive)
23,CC1=NN(C(N)=S)C(=O)C1N=Nc1cccc(C(=O)O)c1 (stereo not given),22% (inactive)
24,Cc1ccc(C(=O)Nc2ccc3c(c2)OCCO3)c(Cl)c1,3.86% (inactive)
25,Cc1ccc(C)c(S(=O)(=O)N2CCN(C(=O)c3ccc(C)s3)CC2)c1,0.259% (inactive)
26,N#Cc1c(Nc2ccccc2)sc(C(=O)c2ccc(F)cc2)c1N,15.1% (inactive)
27,CNC(=S)Nc1ccc2nc(C)c(C)nc2c1,19.5% (inactive)
